# Results as given in PubChem BioAssay.
# Values joined by “and” are separate entries in the source; they are usually repeats but may differ in a detail not shown here. Equal entries are not always repeated. Active and inactive are the calls of the source. Rule as the data show it, unless noted: active = inhibition above about 80%; inactive = the rest.
# Key:
# [1] = hESC survival regulators, cell-based (AID 493140; call rule not given here;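 also: cells exposed to compounds for four days before counting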); conditions: human embryonic stem cell survival screen; stronger effect = higher value
# [2] = liver-stage malaria parasite growth inhibition, primary screen, cell-based, HepG2, luciferase luminescence, HepG2 viability (AID 624349; in the data active = parasite load remaining mostly below about 12%, no sharp cut-off; inactive = mostly above about 10%;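 also: 100% = mean of DMSO negative control wells on the same plate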); conditions: P. berghei liver stage in HepG2, luciferase luminescence, concentration not given here; parasite load remaining: stronger effect = lower value; viability: measured here: HepG2 viability without parasites
# [3] = sensitizers of A549 cells to miR-34 induction, primary screen, imaging, A549 dox-inducible miR-34, nuclei and caspase counts (AID 1347080;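 active = compounds whose cell count with miR-34 switched on is under 0.7 times the count with it off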); conditions: A549 miR-34 inducible, Hoechst nuclei count, 48 h
# [4] = survival rescue of mitochondrial mutant cells in low glucose, primary screen, MELAS cybrids, Rieske KO mouse fibroblasts, CellTiter-Glo (AID 1508586;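 active = mean z-score across replicates of 1.96 or higher in either the MELAS or the Rieske mutant cell line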;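 also: z relative to plate mean and SD of compound and empty wells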)
# [5] = LFS_MB_P medulloblastoma growth inhibition, cell-based, chromothripsis tumors, cisplatin or BGB combos (AID 1671449); conditions: LFS_MB_P medulloblastoma cells;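 also: cells exposed for 96 hours; 0% = vehicle DMSO and 100% = killing by high DMSO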
# [6] = HDN33 neuroblastoma growth inhibition, cell-based, chromothripsis tumors, cisplatin or BGB combos (AID 1671450); conditions: HDN33 neuroblastoma cells, stronger effect = higher value;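 also: cells exposed to compound for four days; 0% = vehicle DMSO and 100% = cell killing by high DMSO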
# [7] = ICB984 medulloblastoma cell growth inhibition, synergistic combos for chromothripsis tumors, cisplatin or BGB combos (AID 1671451; call rule not given here;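 also: cells exposed for 96 hours before readout; 0% = vehicle DMSO and 100% = killing by high DMSO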); conditions: ICB984 medulloblastoma cells, drug combinations, stronger effect = higher value
# [8] = LFS_MB_1R medulloblastoma cell growth inhibition, synergistic combos for chromothripsis tumors, cisplatin or BGB combos (AID 1671452); conditions: LFS_MB_1R medulloblastoma cells, stronger effect = higher value;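 also: cells exposed for 96 hours before readout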
# [9] = HTB85 osteosarcoma cell growth inhibition, synergistic combos for chromothripsis tumors, BGB or cisplatin IC20 combos (AID 1671453); conditions: HTB85 osteosarcoma cells, drug combinations, stronger effect = higher value;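 also: cells exposed for 96 hours before readout; 0% = vehicle DMSO and 100% = high DMSO killing control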
# [10] = CRL2098 osteosarcoma cell growth inhibition, synergistic combos for chromothripsis tumors, BGB or cisplatin IC20 combos (AID 1671454); conditions: CRL2098 osteosarcoma cells, drug combinations, stronger effect = higher value;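 also: cells exposed for 96 h before readout; 0% = vehicle DMSO and 100% = killing by high DMSO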
# [11] = HD-MB03 medulloblastoma cell growth inhibition, synergistic combos for chromothripsis tumors, BGB or cisplatin IC20 combos (AID 1671455; in the data active = inhibition above about 83%;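 also: 0% = vehicle DMSO and 100% = high DMSO as cytotoxic control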); conditions: HD-MB03 medulloblastoma cells, stronger effect = higher value
# [12] = UWB1.289 ovarian carcinoma cell growth inhibition, synergistic combos for chromothripsis tumors, BGB or cisplatin combos (AID 1671456); conditions: UWB1.289 ovarian carcinoma cells, stronger effect = higher value;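 also: cells exposed to compound for four days; 0% = vehicle DMSO and 100% = killing by high DMSO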
# [13] = LFS_MB_2R medulloblastoma cell growth inhibition, synergistic combos for chromothripsis tumors, cisplatin combos (AID 1671457); conditions: LFS_MB_2R medulloblastoma cells, stronger effect = higher value;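 also: cells exposed to compound for four days before readout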
# [14] = MDA-MB-436 breast carcinoma cell growth inhibition, synergistic combos for chromothripsis tumors, BGB or cisplatin combos (AID 1671458; call rule not given here;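 also: cells exposed for 96 hours; 0% = vehicle DMSO and 100% = killing by high DMSO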); conditions: MDA-MB-436 breast carcinoma growth inhibition, drug combinations, stronger effect = higher value
# [15] = UWB1.289_BRCA1 ovarian cancer growth, cell-based, BGB or cisplatin combinations (AID 1671459); conditions: UWB1.289 BRCA1 ovarian carcinoma, drug combinations, stronger effect = higher value
# [16] = human astrocyte viability loss, single and combined drugs, cytotoxicity control for chromothriptic childhood tumor combination screen, cell-based, BGB or cisplatin IC20 combos (AID 1671460); conditions: Human astrocytes, drug combinations, stronger effect = higher value;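 also: cells exposed to compounds for 96 hours before viability readout; 0% = vehicle and 100% = killing control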
# [17] = growth inhibition of BT084 medulloblastoma cells, cell-based, ICGC_MB145, cisplatin and BGB IC40 combos (AID 1671461); conditions: drug combinations, stronger effect = higher value;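 also: cells exposed to drugs for 96 hours; 0% = vehicle DMSO and 100% = high DMSO full killing control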
# [18] = growth inhibition of RCMB18 medulloblastoma cells, cell-based, cisplatin and BGB IC40 combos (AID 1671462); conditions: stronger effect = higher value;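 also: cells exposed to compound for four days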
# [19] = growth inhibition of CRL1545 osteosarcoma cells, cell-based, cisplatin and BGB IC20 combos (AID 1671464); conditions: stronger effect = higher value;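 also: cells exposed to compound for 96 hours before readout; 0% = vehicle DMSO and 100% = high DMSO killing control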
# [20] = stronger effect = lower value, cell number ratio, induced over uninduced
# [21] = measured here: relative caspase fold change +Dox/-Dox
# [22] = measured here: total cells with miR-34 induction, stronger effect = lower value
# [23] = measured here: total cells without miR-34 induction
# [24] = MELAS cybrid survival, CellTiter-Glo 48 h, stronger effect = higher value
# [25] = Rieske KO mouse fibroblast survival, CellTiter-Glo 72 h
# [26] = measured here: combination with BGB IC40, at 0.05 µM
# [27] = measured here: with BGB IC20 combination, at 0.5 µM
# [28] = measured here: with cisplatin IC20 combination, at 0.5 µM
# [29] = measured here: combination with cisplatin, at 0.5 µM
# [30] = measured here: combination with cisplatin, at 5 µM
structure (smiles),measurement,setting,value
Cc1cc(C(=O)NNCc2ccccc2)no1,survival,[1],3.33 (inactive)
same,parasite load remaining,[2],129% (inactive)
same,viability,[2],100%
same,fold change,[3]; [20],0.777 (inactive)
same,fold change,[3]; [21],1.27
same,cell count,[3]; [22],8090
same,cell count,[3]; [23],10400
same,z-score,[4]; [24],0.697 (inactive)
same,z-score,[4]; [25],0.109
c1ccc(CNc2ncnc3nc[nH]c23)cc1,survival,[1],39 (inactive)
same,parasite load remaining,[2],31% (inactive) and 123% (inactive)
same,viability,[2],49.8% and 87.6%
same,fold change,[3]; [20],1.05 (inactive)
same,fold change,[3]; [21],1.32
same,cell count,[3]; [22],8060
same,cell count,[3]; [23],7640
same,z-score,[4]; [24],2.23 (active)
same,z-score,[4]; [25],0.15
Cc1cc(C=CC#N)cc(C)c1Nc1ccnc(Nc2ccc(C#N)cc2)n1,fold change,[3]; [20],0.909 (inactive)
same,fold change,[3]; [21],0.615
same,cell count,[3]; [22],5740
same,cell count,[3]; [23],6310
same,z-score,[4]; [24],-0.58 (inactive)
same,z-score,[4]; [25],1.5
same,inhibition,"[5]; at 0.5 µM, stronger effect = higher value",-21.9% (inactive)
same,inhibition,"[5]; measured here: combination with BGB IC20, at 0.005 µM",-35.7%
same,inhibition,"[5]; measured here: combination with BGB IC40, at 0.005 µM",-21.8%
same,inhibition,[5]; [26],-24.8%
same,inhibition,"[5]; measured here: combination with cisplatin, at 0.5 µM, stronger effect = higher value",-44.6%
same,inhibition,"[5]; measured here: combination with cisplatin, at 5 µM, stronger effect = higher value",-38.4%
same,inhibition,"[6]; BGB combo, at 5 µM",-13%
same,inhibition,[6]; at 0.5 µM,-0.82% (inactive)
same,inhibition,"[6]; cisplatin combo, at 5 µM",4.37%
same,inhibition,[6]; [27],-15.3%
same,inhibition,[6]; [28],22.4%
same,inhibition,"[6]; single agent, at 5 µM",-11.3%
same,inhibition,"[7]; BGB IC20 combo, at 0.005 µM",-0.887%
same,inhibition,"[7]; BGB IC40 combo, at 0.005 µM",-17%
same,inhibition,"[7]; BGB IC40 combo, at 0.05 µM",-41.8%
same,inhibition,[7]; at 0.5 µM,-20.3% (inactive)
same,inhibition,"[7]; cisplatin combo, at 0.05 µM",-45.8%
same,inhibition,"[7]; cisplatin combo, at 0.5 µM",-18.9%
same,inhibition,"[7]; cisplatin combo, at 5 µM",-30.5%
same,inhibition,"[7]; measured here: 5 uM single agent, at 5 µM",-25.1%
same,inhibition,[8]; at 0.5 µM,-21.6% (inactive)
same,inhibition,[8]; [26],-25.9%
same,inhibition,[8]; [29],2.17%
same,inhibition,[8]; [30],-13.4%
same,inhibition,[9]; at 0.5 µM,-10.2% (inactive)
same,inhibition,"[9]; measured here: with BGB IC20, at 0.5 µM",-9.74%
same,inhibition,"[9]; measured here: with BGB IC20, at 5 µM",-26.3%
same,inhibition,"[9]; measured here: with cisplatin IC20, at 0.5 µM",-28.3%
same,inhibition,"[9]; measured here: with cisplatin IC20, at 5 µM",-20.2%
same,inhibition,"[9]; single agent, at 5 µM",0.45%
same,inhibition,[10]; at 0.5 µM,-49.8% (inactive)
same,inhibition,"[10]; measured here: combination with BGB at IC20, at 0.5 µM",-61.5%
same,inhibition,"[10]; measured here: combination with cisplatin at IC20, at 0.5 µM",-40%
same,inhibition,[11]; at 0.5 µM,-1.33% (inactive)
same,inhibition,"[11]; measured here: combo with BGB at IC20, at 0.5 µM",-1%
same,inhibition,"[11]; measured here: combo with cisplatin at IC20, at 0.5 µM",-1.41%
same,inhibition,[12]; at 0.5 µM,1.47% (inactive)
same,inhibition,"[12]; measured here: inhibition with BGB combination, at 0.05 µM",-12.2%
same,inhibition,"[12]; measured here: inhibition with cisplatin combination, at 0.05 µM",6.05%
same,inhibition,[13]; at 0.5 µM,-13.3% (inactive)
same,inhibition,[13]; [29],-13.5%
same,inhibition,[13]; [30],-51.8%
same,inhibition,[14]; at 0.5 µM,-19.9% (inactive)
same,inhibition,"[14]; measured here: BGB combination, at 0.5 µM",-6.06%
same,inhibition,"[14]; measured here: BGB combination, at 5 µM",-3.72%
same,inhibition,"[14]; measured here: cisplatin combination, at 0.5 µM",-45.9%
same,inhibition,"[14]; measured here: cisplatin combination, at 5 µM",-32.4%
same,inhibition,"[15]; BGB combination, concentration series, at 5 µM",96.3%
same,inhibition,[15]; at 0.5 µM,0.87% (inactive)
same,inhibition,"[15]; cisplatin combination, concentration series, at 5 µM",96.7%
same,inhibition,[16]; at 0.5 µM,1.39% (inactive)
same,inhibition,"[16]; measured here: combo with BGB IC20, at 0.5 µM",-1.88%
same,inhibition,"[16]; measured here: combo with cisplatin IC20, at 0.5 µM",-1.66%
same,inhibition,[17]; at 0.5 µM,-3.04% (inactive)
same,inhibition,"[17]; cisplatin combination, at 0.5 µM",-6.25%
same,inhibition,"[17]; cisplatin combination, at 5 µM",-4.4%
same,inhibition,"[17]; measured here: BGB IC40 combination 0.05 uM, at 0.05 µM",-11.4%
same,inhibition,"[17]; single agent, at 5 µM",-18.3%
same,inhibition,[18]; at 0.5 µM,-10.6% (inactive)
same,inhibition,"[18]; cisplatin combo, at 5 µM",14.8%
same,inhibition,"[18]; measured here: BGB IC40 combination, at 0.05 µM",-40.8%
same,inhibition,[18]; [29],0.155%
same,inhibition,"[18]; single agent, at 5 µM",-17.1%
same,inhibition,[19]; at 0.5 µM,-12.8% (inactive)
same,inhibition,[19]; [27],-13.1%
same,inhibition,[19]; [28],-15.2%
same,inhibition,"[19]; single agent, at 0.05 µM",1.38%
same,inhibition,"[19]; single agent, at 5 µM",-26.3%
